Laboratory results as given in the supplement of paper PMC11732987, “Enantioselective OTUD7B fragment discovery through chemoproteomics screening and high-throughput optimisation” (Communications Chemistry, 2025).

What was measured:
Experiment in all cases: log2 ratio of Biotin-Ahx-Ub-VS probe labelling (fragment/DMSO); higher = less target engagement (more negative = stronger competition), active = hit call of the paper (q ≤ 0.05, log2 ratio ≤ -1)
Details in all cases: compound concentration: 200 uM; treatment time: 3 h
ALG13 = biological target: T1, ALG13 (UniProt Q9NP73)
T1 sequence (whole entry): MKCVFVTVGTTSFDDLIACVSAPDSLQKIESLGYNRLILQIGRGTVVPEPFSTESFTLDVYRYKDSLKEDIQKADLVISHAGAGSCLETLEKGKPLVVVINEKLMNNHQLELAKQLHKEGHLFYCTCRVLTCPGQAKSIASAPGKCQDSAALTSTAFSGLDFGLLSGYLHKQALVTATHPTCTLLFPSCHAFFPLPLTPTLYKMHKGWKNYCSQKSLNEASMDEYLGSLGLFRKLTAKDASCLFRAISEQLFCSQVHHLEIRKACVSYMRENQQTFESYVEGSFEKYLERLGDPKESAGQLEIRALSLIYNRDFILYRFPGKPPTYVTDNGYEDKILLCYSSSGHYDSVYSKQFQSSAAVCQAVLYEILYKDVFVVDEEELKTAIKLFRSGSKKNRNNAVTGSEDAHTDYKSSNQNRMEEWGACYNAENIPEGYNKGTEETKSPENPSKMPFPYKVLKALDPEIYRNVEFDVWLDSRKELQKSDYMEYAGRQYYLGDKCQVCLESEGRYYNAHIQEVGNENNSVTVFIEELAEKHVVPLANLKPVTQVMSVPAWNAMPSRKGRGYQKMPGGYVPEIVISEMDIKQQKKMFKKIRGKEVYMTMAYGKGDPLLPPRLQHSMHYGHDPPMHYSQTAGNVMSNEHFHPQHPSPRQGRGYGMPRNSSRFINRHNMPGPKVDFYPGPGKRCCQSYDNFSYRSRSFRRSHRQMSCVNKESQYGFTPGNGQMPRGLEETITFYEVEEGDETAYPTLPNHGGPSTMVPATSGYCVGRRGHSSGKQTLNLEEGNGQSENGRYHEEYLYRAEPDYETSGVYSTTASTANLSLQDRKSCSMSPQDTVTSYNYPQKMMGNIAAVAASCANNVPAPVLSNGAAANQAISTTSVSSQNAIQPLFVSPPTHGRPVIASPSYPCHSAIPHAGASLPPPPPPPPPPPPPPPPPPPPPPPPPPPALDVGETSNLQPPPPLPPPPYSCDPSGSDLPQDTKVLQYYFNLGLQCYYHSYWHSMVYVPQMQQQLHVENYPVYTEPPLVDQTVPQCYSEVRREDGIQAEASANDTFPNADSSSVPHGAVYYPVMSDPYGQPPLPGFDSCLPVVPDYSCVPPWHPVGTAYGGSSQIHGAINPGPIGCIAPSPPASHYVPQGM
Procedure, shortened: (§1)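 Labelling with Biotin-Ahx-Ub-VS (0.5 µM final, 1 h) followed a 3 h triplicate treatment of HEK293T lysate (495 µg per sample, Tris/CHAPS/IGEPAL buffer with protease inhibitors) with fragment at 200 µM or vehicle. Labelled DUBs were NeutrAvidin-enriched, digested with LysC and trypsin, and run by diaPASEF LC-MS/MS. The values, average log2 fragment/vehicle ratios by unpaired t-test, come from global-median-normalised Spectronaut label-free quantities. Proteins with ≥2 unique peptides were used.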

ATXN3 = ATXN3 (UniProt P54252)
Procedure, shortened: as §1

BAP1 = biological target: T2, BAP1 (UniProt Q92560)
T2 sequence (whole entry): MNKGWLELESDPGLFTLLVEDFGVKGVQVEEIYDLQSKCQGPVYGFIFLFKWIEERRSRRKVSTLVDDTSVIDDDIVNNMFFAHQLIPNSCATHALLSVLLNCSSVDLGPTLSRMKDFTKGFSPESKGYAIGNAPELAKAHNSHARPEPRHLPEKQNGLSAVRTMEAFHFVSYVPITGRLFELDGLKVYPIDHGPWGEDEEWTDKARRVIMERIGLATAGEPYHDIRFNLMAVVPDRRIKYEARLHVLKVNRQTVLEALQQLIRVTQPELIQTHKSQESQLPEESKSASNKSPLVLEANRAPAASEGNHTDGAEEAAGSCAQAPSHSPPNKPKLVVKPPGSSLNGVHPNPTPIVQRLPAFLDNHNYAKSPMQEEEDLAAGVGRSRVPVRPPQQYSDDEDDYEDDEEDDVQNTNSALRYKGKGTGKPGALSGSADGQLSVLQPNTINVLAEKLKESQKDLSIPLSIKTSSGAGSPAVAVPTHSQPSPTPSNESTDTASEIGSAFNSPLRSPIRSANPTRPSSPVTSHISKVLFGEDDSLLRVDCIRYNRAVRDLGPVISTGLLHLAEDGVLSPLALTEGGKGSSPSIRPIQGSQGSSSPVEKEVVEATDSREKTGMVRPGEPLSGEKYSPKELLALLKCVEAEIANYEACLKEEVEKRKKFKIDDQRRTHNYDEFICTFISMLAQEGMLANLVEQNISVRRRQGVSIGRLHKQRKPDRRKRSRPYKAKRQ
Procedure, shortened: as §1

EIF3F = EIF3F (UniProt O00303)
Procedure, shortened: as §1

EIF3H = EIF3H (UniProt O15372)
Procedure, shortened: as §1

FAM105A = biological target: T3, FAM105A (UniProt Q9NUU6)
T3 sequence (whole entry): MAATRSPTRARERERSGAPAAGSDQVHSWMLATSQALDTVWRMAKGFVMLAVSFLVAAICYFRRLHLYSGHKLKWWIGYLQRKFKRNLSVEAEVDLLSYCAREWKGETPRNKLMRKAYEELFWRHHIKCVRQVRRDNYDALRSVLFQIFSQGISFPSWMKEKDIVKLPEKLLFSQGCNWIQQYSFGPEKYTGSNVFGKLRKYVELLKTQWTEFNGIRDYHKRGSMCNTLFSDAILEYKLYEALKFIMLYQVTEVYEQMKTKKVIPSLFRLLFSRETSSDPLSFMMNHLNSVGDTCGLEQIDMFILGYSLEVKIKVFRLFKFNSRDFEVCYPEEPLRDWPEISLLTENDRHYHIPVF
Procedure, shortened: as §1

OTUB1 = OTUB1 (UniProt Q96FW1)
Procedure, shortened: as §1

OTUD4 = biological target: T4, OTUD4 (UniProt Q01804)
T4 sequence (whole entry): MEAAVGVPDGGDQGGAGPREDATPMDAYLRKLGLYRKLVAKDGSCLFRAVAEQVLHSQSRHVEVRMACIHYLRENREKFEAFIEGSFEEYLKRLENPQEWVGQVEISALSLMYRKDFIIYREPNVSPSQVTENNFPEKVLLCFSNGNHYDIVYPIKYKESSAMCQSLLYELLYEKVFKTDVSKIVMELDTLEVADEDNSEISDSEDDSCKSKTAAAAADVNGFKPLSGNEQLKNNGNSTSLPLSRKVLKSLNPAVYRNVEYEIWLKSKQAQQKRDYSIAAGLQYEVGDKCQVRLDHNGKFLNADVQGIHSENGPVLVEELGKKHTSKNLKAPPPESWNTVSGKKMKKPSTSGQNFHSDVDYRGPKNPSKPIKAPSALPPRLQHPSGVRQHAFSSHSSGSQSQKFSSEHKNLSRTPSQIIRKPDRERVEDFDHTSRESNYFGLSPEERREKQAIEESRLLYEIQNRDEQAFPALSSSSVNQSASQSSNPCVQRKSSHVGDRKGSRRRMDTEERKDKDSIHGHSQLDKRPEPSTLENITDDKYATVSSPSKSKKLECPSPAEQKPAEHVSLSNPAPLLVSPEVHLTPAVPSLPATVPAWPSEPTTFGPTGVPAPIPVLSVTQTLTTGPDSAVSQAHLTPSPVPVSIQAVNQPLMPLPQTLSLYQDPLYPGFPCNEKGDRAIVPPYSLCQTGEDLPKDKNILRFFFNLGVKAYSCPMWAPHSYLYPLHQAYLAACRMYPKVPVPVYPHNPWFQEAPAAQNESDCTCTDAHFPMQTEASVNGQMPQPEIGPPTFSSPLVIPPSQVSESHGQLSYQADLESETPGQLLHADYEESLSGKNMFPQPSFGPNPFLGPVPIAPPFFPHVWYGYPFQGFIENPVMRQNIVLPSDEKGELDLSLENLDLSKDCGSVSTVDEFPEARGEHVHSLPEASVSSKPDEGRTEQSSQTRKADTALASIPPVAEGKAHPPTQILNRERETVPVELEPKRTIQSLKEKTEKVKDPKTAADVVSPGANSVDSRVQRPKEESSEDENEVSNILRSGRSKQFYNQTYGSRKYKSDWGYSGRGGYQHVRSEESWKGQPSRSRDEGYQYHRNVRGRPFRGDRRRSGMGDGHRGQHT
Procedure, shortened: as §1

OTUD5 = biological target: T5, OTUD5 (UniProt Q96G74)
T5 sequence (whole entry): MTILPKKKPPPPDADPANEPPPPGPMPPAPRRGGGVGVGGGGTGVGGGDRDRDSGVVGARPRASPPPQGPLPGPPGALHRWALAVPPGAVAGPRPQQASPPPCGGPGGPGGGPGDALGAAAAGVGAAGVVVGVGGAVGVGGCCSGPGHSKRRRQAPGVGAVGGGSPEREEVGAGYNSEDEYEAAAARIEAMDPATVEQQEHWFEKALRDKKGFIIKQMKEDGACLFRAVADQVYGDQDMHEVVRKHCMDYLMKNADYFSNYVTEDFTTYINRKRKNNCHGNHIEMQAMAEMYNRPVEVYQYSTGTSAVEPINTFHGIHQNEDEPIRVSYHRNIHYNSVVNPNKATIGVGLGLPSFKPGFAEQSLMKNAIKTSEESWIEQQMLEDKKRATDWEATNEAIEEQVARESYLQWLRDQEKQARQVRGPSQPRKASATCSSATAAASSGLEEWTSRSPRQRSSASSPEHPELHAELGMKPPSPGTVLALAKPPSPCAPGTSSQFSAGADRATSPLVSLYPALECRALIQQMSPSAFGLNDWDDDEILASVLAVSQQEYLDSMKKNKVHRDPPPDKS
Procedure, shortened: as §1

Measured: log2 ratio of Biotin-Ahx-Ub-VS probe labelling

OTUB1, sequence (Q96FW1 whole entry): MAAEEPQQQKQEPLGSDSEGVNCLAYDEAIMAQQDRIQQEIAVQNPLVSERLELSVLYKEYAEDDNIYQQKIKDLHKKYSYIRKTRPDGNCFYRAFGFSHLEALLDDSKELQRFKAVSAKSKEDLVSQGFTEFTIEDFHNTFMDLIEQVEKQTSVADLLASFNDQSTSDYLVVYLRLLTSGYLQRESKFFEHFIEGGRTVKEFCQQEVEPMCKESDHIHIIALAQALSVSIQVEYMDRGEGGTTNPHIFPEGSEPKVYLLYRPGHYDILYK
EIF3H, sequence (O15372 whole entry): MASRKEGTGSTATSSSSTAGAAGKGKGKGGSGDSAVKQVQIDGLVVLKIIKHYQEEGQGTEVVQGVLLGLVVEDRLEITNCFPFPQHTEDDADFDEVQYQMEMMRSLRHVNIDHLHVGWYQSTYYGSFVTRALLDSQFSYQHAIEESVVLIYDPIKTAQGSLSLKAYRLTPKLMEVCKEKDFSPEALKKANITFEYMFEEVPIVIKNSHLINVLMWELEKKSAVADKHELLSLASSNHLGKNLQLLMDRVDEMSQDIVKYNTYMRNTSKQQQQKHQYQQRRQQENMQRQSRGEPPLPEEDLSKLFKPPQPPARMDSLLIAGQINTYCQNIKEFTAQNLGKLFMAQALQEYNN
EIF3F, sequence (O00303 whole entry): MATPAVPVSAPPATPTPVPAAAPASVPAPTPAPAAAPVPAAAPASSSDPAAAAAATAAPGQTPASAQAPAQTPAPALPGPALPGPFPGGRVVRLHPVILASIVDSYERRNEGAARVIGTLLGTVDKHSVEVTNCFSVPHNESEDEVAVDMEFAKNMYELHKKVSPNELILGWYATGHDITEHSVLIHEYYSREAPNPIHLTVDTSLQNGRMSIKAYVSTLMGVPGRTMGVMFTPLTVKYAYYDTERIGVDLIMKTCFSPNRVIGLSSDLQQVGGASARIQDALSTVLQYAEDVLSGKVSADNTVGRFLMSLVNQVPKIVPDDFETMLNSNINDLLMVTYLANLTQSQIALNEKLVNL
ATXN3, sequence (P54252 whole entry): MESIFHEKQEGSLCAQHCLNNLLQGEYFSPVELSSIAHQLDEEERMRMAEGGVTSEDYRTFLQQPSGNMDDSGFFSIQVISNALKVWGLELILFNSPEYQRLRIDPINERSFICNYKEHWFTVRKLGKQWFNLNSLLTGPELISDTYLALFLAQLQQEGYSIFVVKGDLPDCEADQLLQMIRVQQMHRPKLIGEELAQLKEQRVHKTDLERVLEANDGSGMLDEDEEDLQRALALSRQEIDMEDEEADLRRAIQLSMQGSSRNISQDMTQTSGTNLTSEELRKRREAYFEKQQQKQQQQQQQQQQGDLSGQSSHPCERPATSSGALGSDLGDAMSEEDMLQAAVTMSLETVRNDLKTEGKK

Cc1cc(C(=O)NC2CCN(C(=O)CCl)CC2)no1
inactive: ALG13 0.0715 | ATXN3 -0.572 | BAP1 -0.339 | EIF3F -0.05 | EIF3H 0.0609 | FAM105A 0.133 | OTUB1 -0.0459 | OTUD4 -0.297 | OTUD5 -0.298
